Assay results as given in PubChem BioAssay (NCI).
The panel holds about 83,000 compounds, 20% with a hit somewhere; the sample as a whole holds those more often.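 Assay: single dose, 48 h. Readout: percent growth (0 = no net growth; negative = cell death). Active: <10.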 Unmarked numbers belong to inactive results. The source made the active and inactive calls.

Key:
Experiment in all cases: NCI-60 one-dose screen, 48 h (100 = growth as untreated, 0 = no growth, -100 = all killed)
Conditions in all cases: 10 µM unless noted
NCI-H23 lung = system: NCI-H23 lung
NCI-H322M lung = system: NCI-H322M lung
HOP-62 NSCLC = system: HOP-62 NSCLC
NCI-H460 lung = system: NCI-H460 lung
HOP-92 NSCLC = system: HOP-92 NSCLC
NCI-H522 lung = system: NCI-H522 lung
A549/ATCC NSCLC = system: A549/ATCC NSCLC
786-0 renal = system: 786-0 renal
COLO 205 colon = system: COLO 205 colon
DU-145 prostate = system: DU-145 prostate
K-562 leukemia = system: K-562 leukemia
MALME-3M melanoma = system: MALME-3M melanoma
MDA-MB-231 breast = system: MDA-MB-231 breast
RXF 393 renal = system: RXF 393 renal
SF-268 CNS = system: SF-268 CNS
SF-295 CNS = system: SF-295 CNS
SF-539 CNS = system: SF-539 CNS
UACC-257 melanoma = system: UACC-257 melanoma
M14 melanoma = system: M14 melanoma
HCT-15 colon = system: HCT-15 colon

Structure (SMILES) | growth (NCI-H23 lung) | growth (NCI-H322M lung) | growth (HOP-62 NSCLC) | growth (NCI-H460 lung) | growth (HOP-92 NSCLC) | growth (NCI-H522 lung) | growth (A549/ATCC NSCLC) | growth (786-0 renal) | growth (COLO 205 colon) | growth (DU-145 prostate) | growth (K-562 leukemia) | growth (MALME-3M melanoma) | growth (MDA-MB-231 breast) | growth (RXF 393 renal) | growth (SF-268 CNS) | growth (SF-295 CNS) | growth (SF-539 CNS) | growth (UACC-257 melanoma) | growth (M14 melanoma) | growth (HCT-15 colon)
S=C1NC2(c3ccccc3)CCC(=S)N2c2ccccc21 (stereo not given) | 103% | 95.8% | 98.2% | 108% | 99.1% | 90.7% | 101% | 104% | 117% | 115% | 93.6% | 99.5% | 90.9% | 116% | 102% | 107% | 107% | 110% | 103% | 102%
COc1ccc(CCN2C(=O)CCSC2=S)cc1OC | 103% | 101% | 97.5% | 102% | 87% | 48.3% | 97.6% | 44.2% | 114% | 67.6% | 80.9% | 101% | 106% | 90.7% | 97.1% | 98.7% | 89.7% | 96.6% | 105% | 86.2%
COc1ccc(/C=C/C(=O)c2ccc3cc(OC)c(OC)cc3c2)cc1OC | 51.7% | 56% | 36% | 40.7% | 51.4% | 31.9% | 19.5% | 42.9% | 25.9% | 46.7% | 8.48% (active) | 90.6% | 101% | 84.2% | 70.7% | 70.8% | 23.5% | 70.2% | 64.2% | 27.5%
CC(C)c1ccc(S(=O)(=O)NC(=O)NC2CCCC2)cc1 | 101% | 98% | 100% | 104% | 107% | 97.2% | 87.7% | 103% | 108% | 107% | 103% | 97.1% | 102% | 115% | 101% | 97.7% | 96.1% | 95.7% | -52.9% (active) | 97.3%
O=c1[nH]nnc2c1ncn2C1OC(CO)C(O)C1O (stereo not given) | 63.3% | 71.1% | 66.7% | 33.1% | 35.7% | 58% | 49.7% | 54.4% | 34.4% | 26.8% | 31.5% | 57.5% | 55.2% | 80.7% | 67.6% | 20.2% | 67.2% | 65.2% | 36.2% | 66.5%
Oc1c(CN2CCN(c3ccccc3F)CC2)cc(Br)c2cccnc12 | 44.6% | 16.7% | -75% (active) | -73.1% (active) | -5.84% (active) | -65% (active) | -65% (active) | -83.5% (active) | -8.74% (active) | -32% (active) | 1.01% (active) | -58.2% (active) | -33.5% (active) | -57.5% (active) | 0.474% (active) | -72.5% (active) | -90.5% (active) | 11.3% | -3.56% (active) | -4.53% (active)
Fc1ccc(Oc2ccc(Nc3ncnc4onc(-c5ccccc5)c34)cc2)cc1 | 104% | 87.9% | 105% | 102% | 88.8% | 90.5% | 90.1% | 97.3% | 122% | 95.2% | 113% | 93.2% | 70.7% | 115% | 83% | 99.7% | 90.1% | 88.3% | 104% | 103%
COc1ccc(Cn2c(Br)c3c(c2Br)-c2nc(N)sc2CC3)cc1 | 57.3% | 66.6% | 35.5% | 15.7% | 58.5% | 2.16% (active) | 39.1% | 56.8% | 66.9% | 57% | 4.07% (active) | 21.9% | 37% | 16.3% | 45.2% | 70.3% | 39.9% | 70.4% | 13.9% | 29.9%
CCOC(=O)C1(C(=O)OCC)N=C(c2ccccc2)C=C1c1ccccc1 | 86.4% | 103% | 105% | 104% | 66.5% | 64.4% | 86.7% | 96% | 99.9% | 106% | 65.2% | 86.4% | 96.3% | 74.9% | 92.6% | 84.9% | 94% | 92.1% | 90.5% | 96.5%
c1ccc2cc3c(Nc4ccc(N5CCOCC5)cc4)ccnc3cc2c1 | 95% | 111% | 100% | 86.5% | 104% | 97.5% | 85% | 91.6% | 106% | 97.2% | 72.7% | 98.1% | 91.3% | 92% | 87.6% | 98% | 92.4% | 108% | 99.9% | 91.1%
CCOC(=O)c1cc2c(n1Cc1ccccc1)-c1oncc1CCC2 | 88.3% | 107% | 77.9% | 97.3% | 86.3% | 61.4% | 59.2% | 102% | 69% | 114% | 24.1% | 39.2% | 74.4% | 84.6% | 88.7% | 98.2% | 83.3% | 82.5% | 68% | 45.7%
O=C(Nc1ccc(Br)cc1F)c1cc(Cl)ccc1O | -8.01% (active) | 4.59% (active) | -14% (active) | 3.19% (active) | -18.8% (active) | -8.76% (active) | 8.65% (active) | -6.93% (active) | 24.2% | 11.8% | 5.34% (active) | -34.7% (active) | -27.9% (active) | -0.138% (active) | 2.69% (active) | -62.6% (active) | -1.11% (active) | -14% (active) | -28.3% (active) | 2.29% (active)
COc1cc(CNC(=O)c2ccsc2Nc2ccnc(C(F)(F)F)c2)ccc1O | 92.3% | 95.3% | 126% | 102% | 81.3% | 87% | 100% | 98.1% | 106% | 107% | 96.6% | 64.4% | 102% | 106% | 94.1% | 104% | 102% | 107% | 100% | 99.1%
CCOc1ccc(-c2nonc2NC(=O)c2cccc(C)c2)cc1OCC | 78.9% | 93.1% | 96.9% | 55.9% | -8.71% (active) | 84% | 65.4% | 73.9% | 36.8% | 80.5% | 11% | 59.6% | 76.5% | 65.3% | 84.1% | 27.8% | 80.8% | 89.4% | 71.3% | 65.2%
O=C1N=c2ccccc2=C1c1sc(=Nc2ccccc2)n(Nc2ccccc2)c1O | 102% | 107% | 100% | 101% | 102% | 90.9% | 108% | 101% | 116% | 115% | 94.4% | 108% | 95.1% | 107% | 99.5% | 102% | 104% | 106% | 99.7% | 102%
CN1CCN(Cc2ccc(NC(=O)c3cncc(C#Cc4nc(N)nc5[nH]ncc45)c3)cc2C(F)(F)F)CC1 | 102% | 114% | 122% | 112% | 77.8% | -37.1% (active) | 103% | 111% | 21.6% | 74.7% | 4.75% (active) | 68.6% | 100% | 79.2% | 102% | 108% | 104% | 83.1% | 89.4% | 97.8%
